S2 tox = viability counter-screen for ATXN expression inhibitors; Potency, µM (series often up to 56.7 µM), hits mostly cytotoxic; 400,000 tested, 0.49% active; S2 cells (HEK-293 line with an ATXN2-luciferase reporter) viability, CellTiter-Fluor protease fluorescence, 24 h; AID 651635; note: nearly all actives have a fitted effect of over 40% in size
DT40 TDP1 CPT = DT40-hTDP1 cell growth loss with CPT. chicken DT40 Tdp1-/-;hTDP1 cells + 20 nM CPT, ATP luminescence, 48 h. 420,000 tested, 12% active. AID 686979. Potency, µM (series often up to 46.2 µM), hits mostly inhibitors; note: nearly all actives have a fitted effect of over 55% in size
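Chicken DT40 Tdp1-/- cells complemented with human TDP1, 400 cells/well, exposed to compounds plus 20 nM camptothecin for at least 48 h at 37 C; viability read as ATP content by CellTiter-Glo luminescence.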
DT40 TDP1 no CPT = qHTS for Inhibitors of human tyrosyl-DNA phosphodiesterase 1 (TDP1): qHTS in cells in absence of CPT | DT40 Tdp1-/- hTDP1 cells, no CPT, ATP luminescence, 48 h | Potency, µM (titrated, usually from 46.2 µM), actives largely listed as inhibitors | 420,000 tested, 15% active | AID 686978, 2013; note: nearly all actives have a fitted effect of over 55% in size
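Seeded 400 DT40-hTDP1 cells/well (vehicle DMSO, no 20 nM CPT); pinned compounds; ≥48 hr at 37 °C; CellTiter-Glo luminescence as viability measure.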
TGFb SMAD3 inh = inhibitors of TGF-b signaling; 410,000 tested, 1.2% active; Potency, µM (top dose mostly 46.1 µM), usual class: inhibitors; AID 588855; HepG2 CAGA-GFP TGF-b/SMAD3 reporter, GFP fluorescence, 18 h; TGF-beta stimulated, 500 pg/mL final; note: nearly all actives have a fitted effect of over 65% in size
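Using HEPG2 CAGA-GFP reporter cells at 1000 cells/well, we pinned test compounds, stimulated with recombinant TGF-beta (500 pg/mL final) and measured total well GFP after 18 h.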
ATXN2 expr inh = inhibitors of ATXN2 expression | HEK-293 ATXN2-luciferase reporter, luminescence, 24 h | Potency, µM (doses to about 57 µM), hits mostly inhibitors | 360,000 tested, 0.72% active | AID 1745845; note: nearly all actives have a fitted effect of over 55% in size
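qHTS (up to 57 uM final) was run with 24 h compound exposure of reporter cells at 37 °C. Each well was multiplexed: SteadyGlo luminescence measured ATXN2-luciferase expression after a fluorogenic Gly-Phe-AFC viability readout (25 uM final).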
HepG2 viability = HepG2 cytotoxicity, counter-screen for TGF-b inhibitors; HepG2 CAGA-GFP viability, ATP luminescence, 18 h; Potency, µM (highest dose often 46.1 µM), hits mostly cytotoxic; 410,000 tested, 0.76% active; AID 588856
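HepG2 CAGA-GFP cells (1000/well, DMEM with 1% FBS) received compound, then TGF-beta at 500 pg/mL final, and were incubated 18 hours at 37 degrees C. Viability was read by CellTiter-Glo luminescence. Media-only wells were set as complete cell-killing and DMSO as no toxicity.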
Large screens that a line does not name were inactive. Rows were chosen to be rich in hits. Some 17% of all compounds tested hit in one or more screens of this group. Calls come from the whole dose curve; as a rule, active = well fitted curve in the direction sought with a large enough effect; inconclusive = small, poorly fitted or top-dose-only effect, or another doubt; inactive = no such curve, though single readings can be large; an effect the other way counts as inactive or inconclusive.

CCCC(=O)NC(c1ccccc1Cl)c1c(O)ccc2ccccc12 (stereo not given)	DT40 TDP1 CPT inconclusive, DT40 TDP1 no CPT inconclusive
N#Cc1ccc(S(=O)(=O)NCC(=O)OCC(=O)N2CCCC2=O)cc1	none
O=C(CCC(=O)N1CCOc2ccc(Cl)cc21)NCCCN1CCN(c2ccccc2F)CC1	S2 tox inconclusive, DT40 TDP1 CPT 20.6µM, DT40 TDP1 no CPT 18.4µM
O=C(CN(C(=O)CCC(=O)Nc1nccs1)c1ccc(F)c(Cl)c1)NCc1ccco1	TGFb SMAD3 inh inconclusive
CN(C(=O)c1cccc(C#CC(C)(C)O)c1)C1CCCN(Cc2ccccc2F)C1 (stereo not given)	none
O=S(=O)(c1ccc(Oc2ccc3c(c2)OCO3)c(S(=O)(=O)N2CCOCC2)c1)N1CCOCC1	DT40 TDP1 CPT 0.89µM, DT40 TDP1 no CPT 11µM (no result: S2 tox, ATXN2 expr inh)
CC(=O)N1CCN(S(=O)(=O)c2cccc(C(=O)N(Cc3ccccc3)c3cccc(C)c3)c2)CC1	DT40 TDP1 CPT inconclusive, DT40 TDP1 no CPT inconclusive
CCOC(=O)Cn1ncc2c3ccccc3n(CC(=O)OCC)c2c1=O	none
CCCN(CCC)Cc1cc(=O)oc2cc(OC)ccc12	DT40 TDP1 CPT inconclusive, DT40 TDP1 no CPT inconclusive, TGFb SMAD3 inh inconclusive
CCC(=O)C1=C(c2ccc(F)cc2)N(C(=O)CC)n2cnnc2S1	DT40 TDP1 CPT 18µM, DT40 TDP1 no CPT 13µM, TGFb SMAD3 inh inconclusive (no result: S2 tox, ATXN2 expr inh)
CC(=O)N1CCCc2cc(S(=O)(=O)N(C)CC(=O)Nc3cccc(C)c3C)ccc21	DT40 TDP1 CPT inconclusive, DT40 TDP1 no CPT inconclusive
O=C(OC1C2CCC1C1CN(CCc3ccccc3)CC12)c1ccccc1 (stereo not given)	DT40 TDP1 CPT inconclusive, DT40 TDP1 no CPT 16µM (no result: S2 tox)
Cc1ccc(CNC(=O)c2ccc(N3CCC4(CC3)CC(c3cccc(Br)c3)=NO4)c(N)c2)cc1	DT40 TDP1 CPT 6.5µM, DT40 TDP1 no CPT 5.8µM
COc1c(C)cc(C(=O)C2CCCN(C(=O)c3cc4nc(C)cc(C)n4n3)C2)cc1C (stereo not given)	S2 tox inconclusive, DT40 TDP1 CPT inconclusive, DT40 TDP1 no CPT inconclusive
Cc1ccc(C(=O)/C=C/c2ccccc2[N+](=O)[O-])cc1	S2 tox inconclusive, DT40 TDP1 CPT inconclusive, DT40 TDP1 no CPT 18µM, TGFb SMAD3 inh inconclusive, ATXN2 expr inh inconclusive
Cc1ccccc1-c1ccccc1CN1[C@@H](C(C)C)COCCS1(=O)=O	DT40 TDP1 CPT inconclusive, DT40 TDP1 no CPT 18µM, TGFb SMAD3 inh inconclusive
COc1ccc(Cl)cc1S(=O)(=O)NCc1ccc2c(c1)CCN2C(=O)c1cccc(C)c1	DT40 TDP1 CPT 3.3µM, DT40 TDP1 no CPT 4.6µM, TGFb SMAD3 inh inconclusive (no result: S2 tox, ATXN2 expr inh)
Cc1ccc([C@H]2C[C@@H](n3cc(COC(=O)c4ccccc4)nn3)[C@H](O)CN2CC2CCCCC2)cc1	DT40 TDP1 CPT inconclusive, DT40 TDP1 no CPT inconclusive
CCC1CCC(N2CCN(c3ccc([N+](=O)[O-])cc3)CC2)CC1 (stereo not given)	DT40 TDP1 CPT inconclusive, DT40 TDP1 no CPT inconclusive
CC(=O)c1cc(-c2ccccc2)n(CC(=O)N2CCC(C)CC2)c1C	DT40 TDP1 CPT inconclusive, DT40 TDP1 no CPT 29.1µM
O=C(CCl)N1c2ccccc2OCC1c1ccccc1 (stereo not given)	S2 tox inconclusive, DT40 TDP1 CPT 2.3µM, DT40 TDP1 no CPT 2.6µM
CC(=O)N1CCc2cc(C(=O)CN3CCN(c4cccc(Cl)c4)CC3)ccc21	DT40 TDP1 CPT 15µM, DT40 TDP1 no CPT 21µM
CCc1cc(C(=O)N2CCN(c3ccccn3)CC2)sc1C	DT40 TDP1 CPT inconclusive
Oc1ccc(Br)cc1/C=N/NC(=S)NCCc1ccccc1	DT40 TDP1 CPT inconclusive, DT40 TDP1 no CPT 16µM, TGFb SMAD3 inh inconclusive, ATXN2 expr inh inconclusive
COc1ccc(CCN(C)C/C=C/c2ccccc2[N+](=O)[O-])cc1OC	DT40 TDP1 CPT inconclusive, DT40 TDP1 no CPT inconclusive
O=C(OCc1ccc([N+](=O)[O-])cc1)c1cc([N+](=O)[O-])ccc1N1CCOCC1	DT40 TDP1 CPT 16µM, DT40 TDP1 no CPT 23µM
CCCOc1nc(N)c(C#N)c(-c2ccccc2F)c1C#N	S2 tox inconclusive, DT40 TDP1 CPT 16µM, DT40 TDP1 no CPT inconclusive
Cc1ccc(-c2nn(-c3ccccc3)cc2C(=O)NCC(c2cccs2)N2CCOCC2)cc1 (stereo not given)	DT40 TDP1 CPT inconclusive, DT40 TDP1 no CPT inconclusive
COc1cccc([C@H]2Nc3ccc(S(=O)(=O)Nc4cc(C)ccc4C)cc3[C@H]3C=CC[C@H]32)c1	DT40 TDP1 CPT 3.7µM, DT40 TDP1 no CPT 5.2µM, TGFb SMAD3 inh inconclusive
CC(NS(=O)(=O)c1ccc(CCC(=O)NCc2cccnc2)cc1)c1ccccc1 (stereo not given)	none
O=C(Nc1ccccn1)c1ccc(-c2ccccc2)cc1	DT40 TDP1 no CPT inconclusive, ATXN2 expr inh inconclusive
CCCCCCCSc1ncnc2[nH]ncc12	DT40 TDP1 CPT inconclusive, DT40 TDP1 no CPT inconclusive, TGFb SMAD3 inh inconclusive
CC(NC(=O)c1ccco1)c1nc(-c2ccc(C(C)(C)C)cc2)no1 (stereo not given)	S2 tox inconclusive, DT40 TDP1 CPT 21µM, DT40 TDP1 no CPT 21µM
COc1ccc(C(=S)N2CCOCC2)cc1OC(=O)c1ccccc1Cl	none
CCCSc1ncc(Cl)c(C(=O)Nc2nc3ccc(C)cc3s2)n1	none (no result: S2 tox, TGFb SMAD3 inh, ATXN2 expr inh)
CCN(CC1CCCN(CCc2cccc(F)c2)C1)C(=O)c1ccc(CSC)o1 (stereo not given)	DT40 TDP1 CPT inconclusive, DT40 TDP1 no CPT 23.1µM
CCOC1OC(=O)C(Cl)=C1Nc1cc(C)ccc1C (stereo not given)	none
CCc1cc2cc(OC)c(OC)cc2c(Cc2ccccc2)n1	none (no result: DT40 TDP1 CPT, DT40 TDP1 no CPT, TGFb SMAD3 inh, HepG2 viability)
O=C(Nc1ccc(S(=O)(=O)N2CCOCC2)cc1)c1ccc(F)cc1	none
O=C(Cc1ccc(NC(=O)C2CCCN(C(=O)CCc3ccccc3)C2)cc1)Nc1cccc(C(=O)N2CCCC2)c1 (stereo not given)	DT40 TDP1 CPT 23.1µM, DT40 TDP1 no CPT 13µM
COc1ccc(C(C(=O)NC2CCCCC2)N(C(=O)c2ccccn2)c2cccnc2)cc1 (stereo not given)	none (no result: ATXN2 expr inh)
COCC1CCCN(Cc2cn(Cc3ccccc3)nc2-c2cc3ccccc3o2)C1 (stereo not given)	S2 tox inconclusive, DT40 TDP1 CPT 26µM, DT40 TDP1 no CPT inconclusive, TGFb SMAD3 inh 13µM
CSc1ccc(CCNC(=O)c2c(C)nn(-c3ccc(F)cc3)c2-n2cccc2)cc1	S2 tox inconclusive, TGFb SMAD3 inh inconclusive, ATXN2 expr inh inconclusive (no result: DT40 TDP1 CPT, DT40 TDP1 no CPT)
